Results: PubChem BioAssay (EPA / NIEHS)
Values joined by “and” are separate entries in the source; they are usually repeats but may differ in a detail not shown here. Equal entries are not always repeated. Inconclusive results are not listed. Active and inactive are the calls of the source. How the source made its calls, unless noted: active means hit-call score of the fitted dose curve at least 0.9, where 1 is the maximum; inactive means score below 0.9.

Assays:
SERPINA7 (gene 6906) = assay: CCTE_GLTED_hTBG: CCTE's human Thyroxine-binding Globulin (TBG) Inhibition Assay, Great Lakes Toxicology and Ecology Division (GLTED) Lab (AID 2284343; active means hit-call score of the fitted dose curve at least 0.9, where 1 is the maximum;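 further: active chemicals lower fluorescence versus DMSO baseline by displacing probe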)
How it was run: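 Steps: combine TBG with chemical; incubate 2 hours so that disruptors release ANSA; record fluorescence (380 ex, 475 em). Loss of signal was fitted against DMSO controls.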

[1] = IUF_NPC1_cytotoxicity_72hr: Cytotoxicity Assessment at 72 hours in the Leibniz Research Institute for Environmental Medicine (IUF) Neural Progenitor Cell Proliferation Assay (NPC1) (AID 2284332; active means hit-call score of the fitted dose curve at least 0.9, where 1 is the maximum;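 further: rising LDH signal means more cytotoxicity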)
How it was run: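 Readout is fluorescence from LDH-dependent resazurin conversion, sampled from culture medium after compound contact lasting 72 h. Each well holds one 0.25-0.35 mm human progenitor sphere kept at 37C, 5% CO2 with EGF and FGF.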

[2] = CCTE_Mundy_HCI_iCellGluta_NOG_NeuronCount: CCTE's Neurite Outgrowth Assay in iCellGluta cells for Neuron Count, Mundy Lab (AID 2284340; active means hit-call score of the fitted dose curve at least 0.9, where 1 is the maximum;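 further: cells fixed about 48 h after compound addition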)
How it was run: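 Neuron count read by automated high-content imaging of Hoechst 33342 and betaIII-tubulin/Alexa Fluor-488 labelling in human iPSC glutamatergic neurons. Activity fitted relative to DMSO.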

[3] = CCTE_Mundy_HCI_iCellGluta_NOG_NeuriteCount: CCTE's Neurite Outgrowth Assay in iCellGluta cells for Neurite Count, Mundy Lab (AID 2284342; active means hit-call score of the fitted dose curve at least 0.9, where 1 is the maximum;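 further: chemical exposure about 48 hours starting 2 hours after plating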)
[4] = CCTE_Deisenroth_DEVTOX-GLR_legacy_CellCount: (Legacy) Viability Assessment in CCTE's DevTox GLR-Endo Assay, Deisenroth Lab (AID 2284331); conditions: actives raise or lower the signal
How it was run: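 Nuclei count by fluorescence high-content imaging (5 fields/well) after 48 h differentiation of RUES2-GLR cells. Two exposures, 24 h apart; 1 nM - 200 uM series; n=4. Bidirectional fit vs DMSO.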

[5] = test system: SRY-box transcription factor 17 (SOX17) Protein Expression, Deisenroth Lab, SOX17 (gene 64321); assay: CCTE_Deisenroth_DEVTOX-GLR_legacy_Sox17: (Legacy) CCTE's DevTox GLR-Endo Assay Evaluation of SRY-box transcription factor 17 (SOX17) Protein Expression, Deisenroth Lab (AID 2284341); conditions: actives raise or lower the signal
How it was run: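 RUES2-GLR human pluripotent cells, seeded 24 h, then differentiated 48 h in defined media with two chemical exposures 24 h apart (1 nM - 200 uM, 10 points). Sox17+ fraction from high-content fluorescence imaging; bidirectional fit versus 0.2% DMSO.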

[6] = test system: SRY-box transcription factor 2 (SOX2) Protein Expression, Deisenroth Lab, SOX2 (gene 6657); assay: CCTE_Deisenroth_DEVTOX-GLR_legacy_Sox2: (Legacy) CCTE's DevTox GLR-Endo Assay Evaluation of SRY-box transcription factor 2 (SOX2) Protein Expression, Deisenroth Lab (AID 2284346)
How it was run: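 Read-out: fraction of Sox2+ cells by high-content fluorescence imaging of fixed RUES2-GLR cells after 48 h differentiation with two 24 h-spaced exposures. Positivity cutoff 5x BMAD above endoderm control median; 0.2% DMSO median subtracted.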

[7] = Tanguay_ZF_120hpf_MO24: Oregon State University Tanguay Lab 24 Hour Post-fertilization zebrafish Assay for Mortality (AID 2284389)
How it was run: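 Embryo death at 24 hpf was recorded as present or absent in Tropical 5D zebrafish, dechorionated at 4 hpf and dosed statically from 6 hpf (28C, 0.64% DMSO); 5 uM trimethyltin chloride served as positive control.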

[8] = Tanguay_ZF_120hpf_DP24: Oregon State University Tanguay Lab 24 Hour Post-fertilization zebrafish Assay for Delayed Development (AID 2284390)
How it was run: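 Scored at 24 hpf as a binary present/absent call of delayed development by brightfield, with dead embryos not assessed. Embryos (5D wild type, chorion removed with pronase at 4 hpf) dosed statically from 6 hpf at 28 C in 0.64% DMSO.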

[9] = Tanguay_ZF_120hpf_CRAN: Oregon State University Tanguay Lab 120 Hour Post-fertilization zebrafish Assay for Craniofacial Malformation (AID 2284397)
How it was run: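 Scoring of craniofacial malformation as a binary endpoint was done at 120 hpf by brightfield microscopy and was not done in dead embryos. Exposure was static, starting at 6 hpf, in dechorionated wild-type embryos held singly at 28C with 0.64% DMSO final.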

[10] = Tanguay_ZF_120hpf_AXIS: Oregon State University Tanguay Lab 120 Hour Post-fertilization zebrafish Assay for Axial Malformation (AID 2284398)
How it was run: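 Scoring was binary (present or absent) for body-axis defects, judged by brightfield imaging at 120 hpf in surviving larvae. Exposure was static at 28C from 6 hpf in chorion-free 5D wild-type embryos, with 0.64% DMSO vehicle.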

[11] = Tanguay_ZF_120hpf_MORT: Oregon State University Tanguay Lab 120 Hour Post-fertilization zebrafish Assay for Mortality (AID 2284399)
How it was run: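 Mortality, recorded present/absent via brightfield imaging at 24 and 120 hpf, in 5D zebrafish embryos exposed statically from 6 hpf after pronase chorion removal. Exposure at 28C, 0.64% DMSO vehicle, DMSO baseline.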

[12] = Tanguay_ZF_120hpf_EDEM: Oregon State University Tanguay Lab 120 Hour Post-fertilization zebrafish Assay for Edema Malformation (AID 2284400)
How it was run: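 Edema recorded as a binary endpoint under brightfield at 120 hpf, excluding embryos that died. Exposure was static, sealed, 28C, from 6 hpf in dechorionated wild-type larvae, final DMSO 0.64%, DMSO as baseline.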

[13] = Tanguay_ZF_120hpf_MUSC: Oregon State University Tanguay Lab 120 Hour Post-fertilization zebrafish Assay for Muscle Malformation (AID 2284401)
How it was run: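 Scored as a binary brightfield endpoint at 120 hpf, fitted versus DMSO. Single dechorionated wild-type (Tropical 5D) zebrafish embryos per well, statically exposed at 28C from 6 hpf onward with final DMSO 0.64%.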

[14] = Tanguay_ZF_120hpf_BRN: Oregon State University Tanguay Lab 120 Hour Post-fertilization zebrafish Assay for Brain Region Malformation (AID 2284402)
How it was run: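 Binary brightfield scoring of brain malformation at 120 hpf in 5D wild-type larvae, chorion removed with pronase at 4 hpf. Static exposure began at 6 hpf, 28C, sealed plates, DMSO 0.64% (vol/vol) as vehicle baseline.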

[15] = Tanguay_ZF_120hpf_TCHR: Oregon State University Tanguay Lab 120 Hour Post-fertilization zebrafish Assay for Touch Responsive (AID 2284403)
How it was run: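 Binary touch-response calls are made at 120 hpf in 5D wild-type zebrafish larvae. These larvae were dechorionated with pronase and exposed singly from 6 hpf in sealed, dark plates at 28 °C with 0.64% DMSO final; dead embryos are excluded.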

[16] = Tanguay_ZF_120hpf_ANY: Oregon State University Tanguay Lab 120 Hour Post-fertilization zebrafish Assay for Any Mortality and Malformation (AID 2284404)
How it was run: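 Dechorionated Tropical 5D wild-type embryos, one per well from 6 hpf, static exposure in sealed, dark plates at 28C until 120 hpf, 0.64% DMSO final. Brightfield scoring of mortality and malformations as binary presence/absence, pooling 13 morphology endpoints.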

[17] = CCTE_Padilla_ZF_Score.Craniofacial: CCTE's 144 Hour Post-fertilization zebrafish Assay Score for Craniofacial Malformation, Padilla Lab (AID 2284405)
How it was run: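 Craniofacial defects were scored at 6 dpf by two blinded observers using stereomicroscopy. Exposure of wild-type embryos began at 6–8 hpf in sealed wells of 10% Hanks' solution at 26C, with chemical removed by rinsing at 5 dpf.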

[18] = VALA_TUBIPS_Antagonist_CellCount: Viability Assessment in the VALA Sciences human iPS-derived Endothelial Tubule Formation (TUBIPS) Antagonism Assay (AID 2284335; active means hit-call score of the fitted dose curve at least 0.9, where 1 is the maximum)
[19] = VALA_MIGHUV1_ScratchOnly_WoundArea: VALA Sciences human Umbilical Vein Endothelial Cell Migration (MIGHUV) Assay, Area of Scratch Wound Inhibited Recovery (AID 2284336; active means hit-call score of the fitted dose curve at least 0.9, where 1 is the maximum)
How it was run: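 Wound area remaining after 24 h recovery imaged by Hoechst nuclear fluorescence in scratched HUVEC cultures, chemicals added within 30 min of scratching across a 6-point series. Gain of signal fitted against 0.1% DMSO; cytochalasin D positive control.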

Sc1ccccc1
AC50 (SERPINA7 (gene 6906)): 14.1 µM (active)

Cc1cc(-c2ccc(N)c(C)c2)ccc1N
AC50 (SERPINA7 (gene 6906)): 26.5 µM (active) and 35.2 µM (active)

CCC(C)(c1ccc(O)cc1)c1ccc(O)cc1
AC50 (SERPINA7 (gene 6906)): 13.7 µM (active)

CCC(C)c1cc([N+](=O)[O-])cc([N+](=O)[O-])c1O (configuration not stated)
AC50 (SERPINA7 (gene 6906)): 19.3 µM (active)

CO/C=C(/C(=O)OC)c1ccccc1COc1cccc(C(F)(F)F)n1
outcome [1]: inactive | AC50 [2]: 35.8 µM (active) | AC50 [3]: 20 µM (active)

ClC1=C(Cl)[C@]2(Cl)[C@@H]3[C@@H]4C[C@@H]([C@H]5O[C@@H]45)[C@@H]3[C@@]1(Cl)C2(Cl)Cl
AC50 (SERPINA7 (gene 6906)): 1.56 µM (active)

CC1=C2C[C@H]3[C@@H](CC=C4C[C@@H](O)CC[C@@]43C)[C@@H]2CC[C@]12O[C@@H]1C[C@H](C)CN[C@H]1[C@H]2C
outcome [4]: inactive | outcome [5]: inactive | outcome [6]: inactive

O=C(O)C(F)(F)C(F)(F)C(F)(F)C(F)(F)C(F)(F)C(F)(F)C(F)(F)C(F)(F)F
AC50 (SERPINA7 (gene 6906)): 86.5 µM (active) | outcome [7]: inactive | outcome [8]: inactive | outcome [9]: inactive | outcome [10]: inactive | outcome [11]: inactive | outcome [12]: inactive | outcome [13]: inactive | outcome [14]: inactive | outcome [15]: inactive | outcome [16]: inactive | outcome [17]: inactive

CC(C)(c1ccccc1)c1ccc(O)cc1
AC50 (SERPINA7 (gene 6906)): 3.54 µM (active)

COc1ccc(O)c(C(C)(C)C)c1
outcome [2]: inactive | outcome [3]: inactive

Oc1ccc(C(c2ccc(O)cc2)(C(F)(F)F)C(F)(F)F)cc1
outcome [18]: inactive | outcome [19]: inactive | AC50 (SERPINA7 (gene 6906)): 17.1 µM (active)

NS(=O)(=O)C(F)(F)C(F)(F)C(F)(F)C(F)(F)C(F)(F)C(F)(F)C(F)(F)C(F)(F)F
outcome [2]: inactive | outcome [3]: inactive | outcome [7]: inactive | AC50 [8]: 16.4 µM (active) | AC50 [9]: 3.27 µM (active) | outcome [10]: inactive | AC50 [11]: 5.51 µM (active) | outcome [12]: inactive | outcome [13]: inactive | outcome [14]: inactive | outcome [15]: inactive | AC50 [16]: 2.59 µM (active) | outcome [17]: inactive
